VP16 counter – counter-screen for ROR gamma inhibitors: Gal4-VP16 reporter; Drosophila S2 Gal4-VP16 UAS-luciferase, luminescence, 20 h; Potency, µM (top dose mostly 53.6 µM), without a hit: at the highest dose activity, negative = inhibition, usual class: inhibitors; hit rate 3.5% among 310,000;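 further: Gal4-VP16 expression switched on by copper sulfate through the metallothionein promoter; potency means the concentration at half of the fitted maximal effect; nearly all actives have a fitted effect of over 50% in size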
PKM2 act – increases activity of human pyruvate kinase M2; P14618; purified PKM2, Kinase-Glo ATP luminescence, activation; response scale: 0% is enzyme alone, no compound; Potency, µM (series often up to 57.5 µM), for inactives: at the top dose activation, hits mostly activators; hit rate 0.34% among 260,000; AID 1631; further: potency means the concentration at half of the fitted maximal effect; nearly all actives have a fitted effect of over 55% in size
Target sequence (P14618 whole entry, looked up): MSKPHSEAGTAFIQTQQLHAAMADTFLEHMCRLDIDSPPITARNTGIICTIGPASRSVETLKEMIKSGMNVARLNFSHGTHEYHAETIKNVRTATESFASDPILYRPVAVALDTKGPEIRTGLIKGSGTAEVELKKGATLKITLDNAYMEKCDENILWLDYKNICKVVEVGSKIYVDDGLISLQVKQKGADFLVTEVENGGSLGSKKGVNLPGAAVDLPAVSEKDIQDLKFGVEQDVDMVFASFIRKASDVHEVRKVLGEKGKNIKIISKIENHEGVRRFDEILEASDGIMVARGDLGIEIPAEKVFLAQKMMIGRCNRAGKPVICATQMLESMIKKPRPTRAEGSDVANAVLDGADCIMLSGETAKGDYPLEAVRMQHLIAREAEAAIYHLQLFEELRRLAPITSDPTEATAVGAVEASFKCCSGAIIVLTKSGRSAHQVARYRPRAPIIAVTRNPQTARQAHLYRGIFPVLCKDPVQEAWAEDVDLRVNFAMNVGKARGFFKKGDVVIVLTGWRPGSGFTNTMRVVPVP
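Purified hPK-M2 (>95%) run at intermediate activity with 0.1 mM ADP and 0.5 mM PEP in 50 mM imidazole pH 7.2, KCl, MgCl2; 1 h room temperature. ATP formed read by Kinase-Glo luminescence; normalized to uninhibited and no-enzyme controls.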
RORgamma inh – ROR gamma (mouse) transcription inhibition; Drosophila S2 Gal4-RORgamma UAS-luciferase reporter, 20 h; Potency, µM (titrated, usually from 53.6 µM), for the others: at the highest dose activity change, negative = inhibition, hits mostly inhibitors; hit rate 5.4% among 310,000; AID 2551; further: potency means the concentration at half of the fitted maximal effect; nearly all actives have a fitted effect of over 60% in size
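A Gal4/UAS one-hybrid system in insect cells: metallothionein-promoter Gal4–ROR gamma fusion plus Photinus luciferase reporter. Copper sulfate 700 uM final, 20 hr ambient incubation, luminescent detection after 10 min with reagent.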
Six1-Eya2 inh – Six1/Eya2 interaction inhibition | hit rate 0.56% among 360,000 | AlphaScreen GST-Six1/His-Eya2 binding, biochemical; active compounds read low | Q15475+O00167 | activity change, % (no concentration beside the values); in the data active means activity change below about -65%; inconclusive means mostly about -30% to -63%
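AlphaScreen with GST-Six1 and His-Eya2 (5X mix: 250 nM and 500 nM), glutathione donor and nickel acceptor beads; buffer 50 mM Tris pH 8.0, 300 mM NaCl, 1 mM TCEP; 1 h at 37 C in the dark.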
CtBP-E1A blk – blocks the CtBP interaction with E1A | AlphaScreen GST-E1A/His-CtBP binding, 1536-well; active compounds read low | activity change, % (test concentration not listed) | hit rate 0.49% among 340,000 | AID 651724; in the data active means activity change below about -65%; inconclusive means mostly about -30% to -63%
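Homogeneous bead-based format: GST-tagged E1A captured on glutathione donor beads, His-tagged CtBP on nickel acceptor beads; compounds precede bead addition by 2 h at 37 °C.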
Active calls of the source: *; u = inconclusive; x = no result given; [ ] = dose if it differs, or a comment. A selection: hits, their analogues and other compounds. The true share with any hit is near 5.6%. Unless noted, the call rests on the fitted dose curve; in most records, active means well fitted curve in the direction sought with a large enough effect; inconclusive means small, poorly fitted or top-dose-only effect, or another doubt; inactive means no such curve, though single readings can be large; an effect the other way counts as inactive or inconclusive. On the % scale 0 is the no-effect control and ±100 the full control effect.

SMILES	VP16 counter	PKM2 act	RORgamma inh	Six1-Eya2 inh	CtBP-E1A blk
Cc1ccc(NC(=O)COC(=O)C2(C)CC2(Cl)Cl)cc1S(=O)(=O)N1CCOCC1 (stereo not drawn)	x	x	x	-5	3
O=C(Nc1nc(-c2ccccn2)cs1)c1cc2ccccc2o1	11µM*	x	1.6µM*	-77*	-68*
CCN1CCN(C(=S)NC(=O)c2cccs2)CC1	u	x	6.3µM*	16	4
CCn1c(CN2CCN(c3cccc(C)c3C)CC2)n[nH]c1=S	7.1µM*	0%	4µM*	7	0
COc1cc(-c2noc(C)c2C(=O)NCCCN2CCOCC2)cc(OC)c1OC	x	x	x	5	6
CN(C)/C=C/c1onc(-c2ccccc2Cl)c1C#N	-1%	0%	u	3	-9
CCCNC(=O)NNC(=O)c1ccc(F)cc1	-7%	1%	-2%	4	4
Cc1c(Cl)cccc1NC(=S)NCc1cccs1	7.1µM*	-5%	4.5µM*	5	1
O=C(CC1Oc2ccccc2NC1=O)NCc1ccccc1 (stereo not drawn)	-16%	1%	-10%	11	-2
Cc1ccc(C)c(-c2nnc(NC(=O)Cc3ccccc3)o2)c1	1.1µM*	x	1µM*	21	x
Cc1ccc2nc3cc([N+](=O)[O-])cc([N+](=O)[O-])c3cc2c1	2.2µM*	4%	u	-13	0
CC1=NN(C(=O)c2ccccc2-n2cccc2)C(O)(C(F)(F)F)C1 (stereo not drawn)	u	-6%	10µM*	0	-2
CCOc1ccc(NC(=S)Nc2ccc(Br)cc2Cl)cc1	u	-4%	14µM*	3	-9
CCCNC(=O)c1cc(C2CCCCN2C(=O)CCCc2ccccc2)on1 (stereo not drawn)	x	x	x	0	-5
O=c1[nH][nH]c(C(F)(F)F)c1C=Nc1ccccc1	-6%	-4%	-11%	7	1
CCc1ccccc1NC(=S)N1CCCCCC1	u	-8%	14µM*	2	4
CC(C)(Sc1cc(C(C)(C)C)c(O)c(C(C)(C)C)c1)Sc1cc(C(C)(C)C)c(O)c(C(C)(C)C)c1	1%	7%	-6%	-1	6
c1ccc(-c2csc3ncnc(N4CCc5ccccc5C4)c23)cc1	13µM*	4%	u	-5	7
CCOc1ccc(C(CC(=O)O)NC(=O)c2cccs2)cc1OC (stereo not drawn)	-6%	-5%	-2%	7	-1
Cc1ccc(C[C@H](C(=O)O)N2C(=O)c3ccc(C(=O)O)cc3C2=O)cc1	-2%	x	21%	x	x
Cn1c(=O)c(-c2ccc(Cl)cc2)nc2cnc(Oc3cccc(Cl)c3)nc21	-8%	x	-2%	x	x
Cc1c(C(=O)Nc2nc(-c3ccccn3)cs2)oc2ccccc12	x	x	x	-73*	-86*
O=C(Nc1nc2c(s1)CCCC2)c1ccc(Br)s1	u	-1%	11µM*	-10	-10
Cc1nc(-c2ccc(NC(=O)c3ccco3)cc2)cs1	4.5µM*	x	3.5µM*	0	0
CCc1ccc(C(=O)Nc2nc(C)cs2)s1	11µM*	-15%	7.1µM*	23	0
SMILES	VP16 counter	PKM2 act	RORgamma inh	Six1-Eya2 inh	CtBP-E1A blk
COc1ccc(CCNC(=O)C(=O)NCC2OCCN2S(=O)(=O)c2ccc(OC)c(OC)c2)cc1OC (stereo not drawn)	-4%	0%	15%	1	2
O=C(O)C(CCC(C(=O)O)c1ccccc1)c1ccccc1 (stereo not drawn)	x	x	x	11	2
O=C1CC(SC2=NCCS2)C(=O)N1c1cccc(Cl)c1Cl (stereo not drawn)	5%	5%	20%	-2	0
CCN(Cc1ccccc1)C(=O)COC(=O)c1cc(=O)[nH]c2ccccc12	-9%	-11%	41%	-4	-5
CCCCC(=O)NC(=S)NNC(=O)CC	2%	u	7.9µM*	-3	-2
Cc1cc(C2(c3cc(C)c(O)cc3C)OS(=O)(=O)c3ccccc32)c(C)cc1O	-12%	x	-4%	x	x
CC(=O)Nc1ccc(NC(=S)NC(=O)c2ccc(C(C)(C)C)cc2)cc1	-5%	x	u	x	x
CCOc1ccccc1C(=O)N/N=C/c1cccc2cccnc12	u	-6%	5µM*	u	u
COc1ccc(/C(C)=N/Nc2nc3ccccc3nc2C)cc1	13µM*	-2%	2.5µM*	5	-17
CN1/C(=C\C(=O)c2cncc(Br)c2)C(C)(C)c2ccccc21	11µM*	-8%	-76%	58	68
C=CCn1c(SCC(=O)N2CCN(c3ccccc3)CC2)nc2c([nH]c3ccccc32)c1=O	-14%	-5%	1%	2	-1
CC1(C)C2CCC1(CS(=O)(=O)Nc1ccc(S(=O)(=O)N3CCCCC3)cc1)C(=O)C2 (stereo not drawn)	-10%	-3%	u	1	1
O=c1c(-c2ccc(F)cc2)nc2cnc(N3CCNCC3)nc2n1Cc1ccc(F)cc1	u	x	14µM*	x	x
COc1ccccc1NC(=S)NCc1cccs1	-27%	5%	u	-3	-20
COc1ccc(-c2cn(CC[C@@H]3CC[C@H](NC(=O)Cc4ccccn4)[C@@H](CO)O3)nn2)cc1	x	x	x	-1	0
O=C(/C=C\c1ccccc1[N+](=O)[O-])Nc1ccccc1	22%	1%	39%	-1	-2
Cc1cc(C2(c3ccc(O)c(C)c3)C(=O)Nc3ccccc32)ccc1O	16µM*	-6%	-21%	-19	-4
O=C(NCCN1CCOCC1)C1CCN(c2ncnc3c2sc2cccc(F)c23)CC1	14µM*	27%	2%	0	-1
Cc1c(CC(=O)NCC(=O)O)c(=O)oc2cc3occ(-c4ccccc4)c3cc12	-6%	x	1%	u	1
Cc1ccc([N+](=O)[O-])cc1N=Nc1c(-c2ccc([N+](=O)[O-])cc2)[nH]n(C(N)=S)c1=O	-11%	6%	0.32µM*	-2	-11
O=C(Nc1ccc(OC(F)F)c(Cl)c1)C(c1ccccc1)c1ccccc1	u	-1%	u	15	0
Cc1ccc(C(=O)NNC(=O)c2ccc(S(=O)(=O)N3CCOCC3)cc2)cc1	24%	0%	-21%	-14	-1
Cc1cccc(-c2cc3nc4c(c(N5CCOCC5)n3n2)CCCC4)c1	x	-5%	4%[0.365 µM]	7	6
C/C(=N\NC(=O)c1c(Cl)c(C)nn1C)c1ccc(NC(=O)c2ccncc2)cc1	-5%	-3%	-38%	5	-1
COCCCNC(=O)COC(=O)c1ccc(-c2nc3ccccc3s2)s1	0.28µM*	-12%	2.8µM*	-2	x
CSc1nc(SCCN(C)C)c2c3c(sc2n1)COC(C)(C)C3	-1%	-3%	0%	u	-24
